Reference: PubChem BioAssay AID1159580 (chemical genetic matrix, 2015)
Several values for one entry are separate records, joined by “and”; a condition that tells them apart may be missing. Equal values may be shown once. About 2,000 (36%) of roughly 5,500 compounds were called active. Another 18% or so got no clear call; they are omitted. No stated cut-off is given here; in the data, active means normalized growth mostly below about 0.91 (no sharp cut-off); inconclusive means no clear call, values can overlap the other calls; inactive means mostly above about 0.92. Some of the results follow.

Assay: chemical genetic growth profiling, strain panel (AID 1159580);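 further: tested at 20 µM; growth read once vehicle control cultures reached saturation at 30 °C; 1 = growth at the plate median or of vehicle wells; lower values mean less growth of the strain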
Details: S. cerevisiae deletion strains, growth OD

Measured: normalized growth

COc1cnc(NS(=O)(=O)c2ccc(N)cc2)nc1
inactive: locus YAL021C, strain ccr4, active compounds read low 1.01 | locus YAL026C, strain drs2, active compounds read low 1 | locus YAL030W, strain snc1, active compounds read low 1.01 | locus YBL061C, strain skt5, active compounds read low 0.994 | locus YBR009C, strain hhf1, active compounds read low 1.01 | locus YBR021W, strain FUR4, active compounds read low 1.02 | locus YBR023C, strain chs3, active compounds read low 0.998 | locus YBR171W, strain sec66, active compounds read low 0.993 | locus YBR229C, strain ROT2, active compounds read low 0.956 | locus YBR231C, strain swc5, active compounds read low 0.991 | locus YBR279W, strain paf1, active compounds read low 0.993 | locus YCL011C, strain gbp2, active compounds read low 1 | locus YCL016C, strain dcc1, active compounds read low 0.983 | locus YCL029C, strain bik1, active compounds read low 0.98 | locus YCL069W, strain vba3, active compounds read low 1 | locus YCR088W, strain abp1, active compounds read low 1 | locus YDL005C, strain med2, active compounds read low 0.997 | locus YDL035C, strain GPR1, active compounds read low 0.996 | locus YDL040C, strain nat1, active compounds read low 1 | locus YDL074C, strain BRE1, active compounds read low 0.988 | locus YDL101C, strain DUN1, active compounds read low 0.98 | locus YDL134C, strain PPH21, active compounds read low 1 | locus YDL185W, strain tfp1, active compounds read low 0.962 | locus YDL192W, strain arf1, active compounds read low 0.972 | locus YDR001C, strain nth1, active compounds read low 0.997 | locus YDR069C, strain doa4, active compounds read low 1.01 | locus YDR101C, strain arx1, active compounds read low 0.983 | locus YDR137W, strain rgp1, active compounds read low 0.996 | locus YDR159W, strain sac3, active compounds read low 0.92 | locus YDR162C, strain NBP2, active compounds read low 0.992 | locus YDR195W, strain ref2 0.984 | locus YDR297W, strain sur2, active compounds read low 1.01 | locus YDR318W, strain mcm21, active compounds read low 0.986 | locus YDR334W, strain swr1, active compounds read low 0.998 | locus YDR335W, strain msn5, active compounds read low 0.993 | locus YDR388W, active compounds read low 0.985 | locus YDR392W, strain spt3, active compounds read low 0.925 | locus YDR502C, strain sam2, active compounds read low 0.987 | locus YEL003W, strain gim4, active compounds read low 1 | locus YEL037C, strain rad23, active compounds read low 0.999 | locus YEL061C, strain CIN8 (second series), active compounds read low 1 | locus YEL061C, strain CIN8, active compounds read low 0.979 | locus YER015W, strain faa2, active compounds read low 1 | locus YER016W, strain bim1, active compounds read low 0.998 | locus YER110C, active compounds read low 0.969 | locus YER111C, strain swi4, active compounds read low 1.01 | locus YER155C, strain BEM2 (second series), active compounds read low 1.02 | locus YER155C, strain BEM2, active compounds read low 1 | locus YER167W, strain BCK2, active compounds read low 0.99 | locus YFR010W, strain ubp6, active compounds read low 0.989 | locus YGL078C, strain dbp3, active compounds read low 0.978 | locus YGL086W, strain mad1, active compounds read low 0.985 | locus YGL167C, strain pmr1, active compounds read low 0.993 | locus YGL173C, strain kem1, active compounds read low 1.01 | locus YGL227W, strain vid30, active compounds read low 1 | locus YGL240W, strain doc1, active compounds read low 0.994 | locus YGL248W, strain PDE1, active compounds read low 0.976 | locus YGL253W, strain hxk2, active compounds read low 0.994 | locus YGR135W, strain pre9, active compounds read low 0.988 | locus YGR229C, strain SMI1, active compounds read low 1.01 | locus YGR252W, strain gcn5, active compounds read low 0.949 | locus YHR013C, strain ard1, active compounds read low 1 | locus YHR027C, strain rpn1, active compounds read low 0.982 | locus YHR030C, strain SLT2, active compounds read low 1 and 0.997 | locus YHR079C, strain IRE1 (second series), active compounds read low 0.984 | locus YHR079C, strain IRE1, active compounds read low 0.989 | locus YHR094C, strain hxt1, active compounds read low 0.984 | locus YHR129C, strain ARP1, active compounds read low 0.997 | locus YHR142W, strain chs7, active compounds read low 1 | locus YHR200W, strain rpn10, active compounds read low 0.969 | locus YIL066C, strain RNR3, active compounds read low 0.978 | locus YIL073C, strain SPO22, active compounds read low 0.999 | locus YIL125W, strain kgd1, active compounds read low 0.974 | locus YIR030C, strain dcg1, active compounds read low 0.982 | locus YJL092W, strain hpr5, active compounds read low 1 | locus YJL095W, strain BCK1 (second series), active compounds read low 0.988 | locus YJL095W, strain BCK1, active compounds read low 0.983 and 1.01 | locus YJL115W, strain asf1, active compounds read low 0.993 | locus YJL129C, strain trk1, active compounds read low 0.986 | locus YJL134W, strain LCB3, active compounds read low 0.995 | locus YJL154C, strain vps35, active compounds read low 1 | locus YJL164C, strain tpk1, active compounds read low 0.981 | locus YJL166W, strain qcr8, active compounds read low 1.01 | locus YJL168C, strain set2, active compounds read low 0.982 | locus YJL187C, strain SWE1 (second series), active compounds read low 0.965 | locus YJR043C, strain POL32, active compounds read low 0.992 | locus YJR066W, strain TOR1, active compounds read low 0.934
